Test [1] concerns the target Steroid hormone receptor ERR1 (Homo sapiens) (UniProt P11474). Nature of the test: ATG_ERRa_TRANS: Attagene TRANS-FACTORIAL HepG2 Assay for human Estrogen-Related Receptor alpha (ERRa) (AID 2282971). The conditions noted are these: HepG2 Attagene TRANS reporter, ERRa transactivation. Summed up: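 HepG2 cells transiently transfected with GAL4-UAS reporter units and chimeric NR-Gal4 constructs; after 24 hour compound incubation, reporter mRNA quantified by RT-PCR, fluorescent labelling and capillary electrophoresis, gain of signal versus DMSO.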

For test [2], the target named is Estrogen-related receptor gamma (Homo sapiens) (UniProt P62508). Briefly: ATG_ERRg_TRANS: Attagene TRANS-FACTORIAL HepG2 Assay for human Estrogen-Related Receptor gamma (ERRg) (AID 2282977).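 Further: hits increase reporter signal over DMSO so potencies reflect activators.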 The conditions noted are these: HepG2 Attagene TRANS reporter, ERRg transactivation. An outline of the steps: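 Transfect HepG2 with multiple GAL4-UAS reporter transcription units; dose chemicals 24 h; isolate RNA, reverse-transcribe with oligo(dT), PCR-amplify, label with 6-FAM, digest with HpaI; size fragments by capillary electrophoresis. DMSO serves as negative control.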

Test [3] in a line: BSK_3C_uPAR: BioMAP Diversity Plus: 3C Assay for Urokinase-type plasminogen activator receptor (uPAR) Biomarker Activity (AID 2282998; active means hit-call score of the fitted dose curve at least 0.9, where 1 is the maximum; inactive means score below 0.9). To be noted: BioMAP 3C HUVEC, uPAR biomarker ELISA; actives raise or lower the signal. An outline of the steps:
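Dose primary human umbilical vein endothelial cells, incubate 24 h, measure cell-surface uPAR by ELISA, then fit the signal in both directions against the DMSO negative control.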

Test [4] is described as follows: BSK_4H_Eotaxin3: BioMAP Diversity Plus: 4H Assay for Eotaxin 3 Biomarker Activity (AID 2283000; active means hit-call score of the fitted dose curve at least 0.9, where 1 is the maximum; inactive means score below 0.9;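 further: CCL26 protein level quantified by ELISA in parallel with SRB cytotoxicity check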). To be noted: primary human endothelial cells (HUVEC); actives raise or lower the signal. Summed up: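 Eotaxin-3 (CCL26) levels were measured by ELISA in HUVEC primary cultures 24 h post-dosing. Gain or loss of signal was fitted in both directions, with DMSO serving as baseline and negative control.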

Read-out in test [5]: Intercellular Adhesion Molecule 1 (ICAM1), ICAM1 (gene 3383)
Nature of the test: BSK_3C_ICAM1: BioMAP Diversity Plus: 3C Assay for Intercellular Adhesion Molecule 1 (ICAM1) Biomarker Activity (AID 2283003; active means hit-call score of the fitted dose curve at least 0.9, where 1 is the maximum; inactive means score below 0.9). To be noted: primary human endothelial cells (HUVEC); actives raise or lower the signal. Summed up: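 ICAM-1 levels measured by ELISA after HUVEC cultures in the 3C system had been dosed for 24 h. Gain or loss of signal relative to DMSO was fitted in both directions.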

Read-out in test [6]: Monocyte Chemoattractant Protein-1 (MCP1), CCL2 (gene 6347)
Nature of the test: BSK_4H_MCP1: BioMAP Diversity Plus: 4H Assay for Monocyte Chemoattractant Protein-1 (MCP1) Biomarker Activity (AID 2283018; active means hit-call score of the fitted dose curve at least 0.9, where 1 is the maximum; inactive means score below 0.9). The conditions noted are these: primary human endothelial cells (HUVEC); actives raise or lower the signal. An outline of the steps: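 ELISA read-out of MCP-1 from human vascular endothelial primary cells taken at 24 hours after compound exposure. Activity was fitted in both directions relative to DMSO, which served as negative control.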

Read-out in test [7]: Thrombomodulin, THBD (gene 7056)
Briefly: BSK_CASM3C_Thrombomodulin: BioMAP Diversity Plus: CASM3C Assay for Thrombomodulin Biomarker Activity (AID 2283051; active means hit-call score of the fitted dose curve at least 0.9, where 1 is the maximum; inactive means score below 0.9;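 further: thrombomodulin protein level measured by ELISA 24 h after dosing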). To be noted: primary human coronary artery smooth muscle cells; actives raise or lower the signal.

The target in test [8] is Estrogen receptor beta (Homo sapiens) (UniProt Q92731). Briefly: OT_ER_ERbERb_0480: Odyssey Thera (OT) 8-hour HEK293T Protein-Complementation Assay for Estrogen Receptor-beta/-beta Homodimer (AID 2283357). Summed up: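 Readout: increase in mean fluorescence intensity (nucleus for agonists; nucleus plus cytoplasm for antagonists) relative to DMSO, from a reporter-fragment complementation of human ER-beta LBD homodimer in HEK293T cells dosed 8 hours.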

Test [9] shares this target. Nature of the test: OT_ER_ERbERb_1440: Odyssey Thera (OT) 24-hour HEK293T Protein-Complementation Assay for Estrogen Receptor-beta/-beta Homodimer (AID 2283380).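 Further: fluorescence gain from ER beta LBD homodimer complementation read by laser scanning cytometry; scored as signal increase over DMSO baseline for both agonists and antagonists.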 Summed up: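 HEK293T cells stably expressing human ER-beta LBD (aa 310-547) PCA homodimer pair, dosed 24 h; formaldehyde-fixed, Draq5-stained. Readout: increase in nuclear (agonist) or nuclear plus cytoplasmic (antagonist) fluorescence intensity versus DMSO, gain-of-signal fitting.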

In test [10] the target is Retinoic acid receptor RXR-alpha (Homo sapiens) (UniProt P19793). Briefly: OT_NURR1_NURR1RXRa_0480: Odyssey Thera (OT) 8-hour HEK293T Protein Complementation Assay for Nurr1/retinoid X receptor (RXR) (AID 2283385). An outline of the steps: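 8 h compound exposure, HEK293T; Nurr1/RXRα fragment complementation; fluorescence intensity; positive fitting direction vs DMSO baseline.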

The target is the same in test [11]. Nature of the test: OT_NURR1_NURR1RXRa_1440: Odyssey Thera (OT) 24-hour HEK293T Protein Complementation Assay for Nurr1/retinoid X receptor (RXR) (AID 2283386). An outline of the steps:
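Interaction of Nurr1 with RXRα brings fused reporter fragments together in human HEK293T cells, restoring a functional reporter. Fluorescence intensity is measured 24 h after chemical treatment, and values are analysed in the positive direction against DMSO.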

In test [12] the target is Peroxisome proliferator-activated receptor gamma (Homo sapiens) (UniProt P37231). Briefly: OT_PPARg_PPARgSRC1_1440: Odyssey Thera (OT) 24-hour Protein-Complementation Assay for Peroxisome Proliferator-activated Receptor Gamma/ SRC-1 Co-activator (AID 2283388). Summed up:
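HEK293T transiently transfected with PPARg/SRC-1 split-Venus YFP fusions 48 h before dosing, then treated 24 h at 37C. Fixed cells imaged; nuclear/cytoplasmic 488 nm fluorescence ratio, gain of signal versus DMSO.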

Test [13] is described as follows: ACEA_AR_agonist_AUC_viability: ACEA Biosciences xCELLigence Real-Time Cell Analysis on Androgen Receptor Agonism for Viability (AID 2283775).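 On AC50: viability read 80 hours after compound addition.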 Summed up: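 Real-time impedance tracking of 22Rv1 growth, readings every 5 min for 5 h then hourly; area-under-curve viability endpoint at 80 hours, relative to DMSO. Compounds at eight concentrations, 1:4 steps, top 100 uM, n = 2.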

A short description of test [14]: ACEA_AR_antagonist_AUC_viability: ACEA Biosciences xCELLigence Real-Time Cell Analysis on Androgen Receptor Antagonism for Viability (AID 2283776).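 Further: 22Rv1 human prostate cancer cells growing on impedance electrode plates; hits lower the growth signal relative to DMSO meaning cytotoxicity.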 An outline of the steps:
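Real-time electrical impedance tracks 22Rv1 proliferation after continuous compound exposure (top 100 uM final, 1:4 steps, 8 concentrations). The 80 h area-under-curve serves as the cytotoxicity readout relative to DMSO.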

Test [15] in a line: CCTE_Harrill_HTTr_CellCount_MCF7: CCTE's Cell Proliferation Assessment for the High-Throughput Transcriptomics (HTTr) Platform, Harrill Lab (AID 2284012).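 Further: count of Hoechst-stained nuclei per well by high-content imaging in MCF-7 cells; cells exposed to compound for six hours; intended direction is loss of nuclei count meaning fewer cells.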 An outline of the steps:
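Chemicals in eight-point dilution series are added to MCF-7 cells for six hours, nuclei are stained with Hoechst and imaged, and per-well nuclei counts are fitted in both directions relative to DMSO controls.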

Test [16] is described as follows: ATG_ERE_CIS: Attagene CIS-FACTORIAL HepG2 Assay for Estrogen Response Element (ERE) (AID 2282940; active means hit-call score of the fitted dose curve at least 0.9, where 1 is the maximum; inactive means score below 0.9). To be noted: HepG2 ERE cis-reporter, Attagene RNA transcript; actives raise or lower the signal. Summed up:
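Cells used were human hepatoma HepG2, transfected with multiple reporter transcription units under cis-regulatory promoters. Reporter mRNA, read 24 h post-dosing via fluorescent RT-PCR products on capillary electrophoresis, was fitted bidirectionally relative to DMSO.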

Test [17] concerns the target Estrogen receptor (Homo sapiens) (UniProt P03372). Nature of the test: ATG_ERa_TRANS: Attagene TRANS-FACTORIAL HepG2 Assay for human Estrogen Receptor alpha (ERa) (AID 2282970). To be noted: HepG2 Attagene TRANS ERa GAL4 reporter, mRNA. Summed up:
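HepG2 cells transiently transfected with multiplexed GAL4-UAS reporter units read out chimeric NR-Gal4 activity. After 24 h compound exposure, reporter mRNA was quantified by RT-PCR, 6-FAM labeling, HpaI digestion and capillary electrophoresis, relative to DMSO.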

Test [18] has as its target Bile acid receptor (Homo sapiens) (UniProt Q96RI1). Nature of the test: ATG_FXR_TRANS: Attagene TRANS-FACTORIAL HepG2 Assay for Farnesoid X Receptor (FXR) (AID 2282979).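 Further: hits raise reporter mRNA above DMSO so AC50 marks FXR activation.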 The conditions noted are these: HepG2 Attagene TRANS FXR-GAL4 reporter transcription. An outline of the steps:
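HepG2 cells were transiently transfected with GAL4-UAS reporters driven by chimeric NR-Gal4 proteins and dosed for 24 h. Reporter mRNA was quantified by RT-PCR, fluorescent labelling, HpaI digestion and capillary electrophoresis, with gain of signal scored versus DMSO.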

Test [19] can be described thus: CCTE_Harrill_HTTr_Apoptosis_MCF7: CCTE's 6-hour Apoptosis Assessment for the High-Throughput Transcriptomics (HTTr) Platform, in MCF-7 cells cultured in DMEM + 10% fetal bovine serum, Harrill Lab (AID 2284011; active means hit-call score of the fitted dose curve at least 0.9, where 1 is the maximum; inactive means score below 0.9). An outline of the steps:
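MCF-7 cells in DMEM + 10% FBS exposed 6 h to chemicals over an eight-point dilution series. Caspase-3/7 activation imaged by high-content CellEvent Green staining; fitted bidirectionally versus DMSO.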

In test [20] the target is human Thyroid Receptor alpha (THRa1), THRA (gene 7067) (UniProt P10827). Nature of the test: ATG_THRa1_TRANS: Attagene TRANS-FACTORIAL HepG2 Assay for human Thyroid Receptor alpha (THRa1) (AID 2283014). Summed up: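 HepG2 cells transiently transfected with chimeric NR-Gal4 and GAL4-UAS reporter units, dosed 24 h. Reporter mRNA quantified by RT-PCR, fluorescent labeling, HpaI digestion and capillary electrophoresis; gain-of-signal fit versus DMSO.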

Records with an inconclusive call do not appear. Calls of active or inactive are those of the source. How the source made its calls, unless noted: active means hit-call score of the fitted dose curve at least 0.9, where 1 is the maximum; inconclusive means response in the unintended direction; inactive means score below 0.9.

Sequence of Bile acid receptor (Homo sapiens) (Q96RI1 whole entry, looked up, the tested form may be a part): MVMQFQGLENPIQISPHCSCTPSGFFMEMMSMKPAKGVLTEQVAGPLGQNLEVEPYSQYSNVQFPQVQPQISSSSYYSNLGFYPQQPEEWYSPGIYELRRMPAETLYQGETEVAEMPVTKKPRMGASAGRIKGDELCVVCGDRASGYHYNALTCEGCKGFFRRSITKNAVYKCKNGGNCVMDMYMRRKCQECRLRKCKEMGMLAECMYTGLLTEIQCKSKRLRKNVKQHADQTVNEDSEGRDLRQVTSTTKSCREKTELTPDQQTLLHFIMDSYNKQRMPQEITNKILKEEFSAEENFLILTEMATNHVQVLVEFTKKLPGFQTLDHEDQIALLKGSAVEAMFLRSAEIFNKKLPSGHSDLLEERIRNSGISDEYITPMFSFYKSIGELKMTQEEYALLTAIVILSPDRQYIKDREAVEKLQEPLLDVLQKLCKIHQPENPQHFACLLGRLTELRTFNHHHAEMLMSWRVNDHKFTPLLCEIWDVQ
Sequence of Retinoic acid receptor RXR-alpha (Homo sapiens) (P19793 whole entry, looked up, the tested form may be a part): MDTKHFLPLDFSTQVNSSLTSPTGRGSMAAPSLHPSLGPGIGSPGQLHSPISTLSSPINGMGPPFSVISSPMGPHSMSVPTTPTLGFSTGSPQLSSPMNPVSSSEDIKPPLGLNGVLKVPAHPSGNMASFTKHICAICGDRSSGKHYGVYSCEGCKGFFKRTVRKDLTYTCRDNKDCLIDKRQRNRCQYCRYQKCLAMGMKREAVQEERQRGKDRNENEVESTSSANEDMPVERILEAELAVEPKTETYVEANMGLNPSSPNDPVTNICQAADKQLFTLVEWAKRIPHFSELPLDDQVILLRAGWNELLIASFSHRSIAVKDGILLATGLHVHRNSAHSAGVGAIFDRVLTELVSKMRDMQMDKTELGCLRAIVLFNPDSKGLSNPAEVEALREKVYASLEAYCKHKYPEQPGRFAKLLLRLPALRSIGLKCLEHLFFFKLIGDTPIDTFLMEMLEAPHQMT
Sequence of Estrogen receptor beta (Homo sapiens) (Q92731 whole entry, looked up, the tested form may be a part): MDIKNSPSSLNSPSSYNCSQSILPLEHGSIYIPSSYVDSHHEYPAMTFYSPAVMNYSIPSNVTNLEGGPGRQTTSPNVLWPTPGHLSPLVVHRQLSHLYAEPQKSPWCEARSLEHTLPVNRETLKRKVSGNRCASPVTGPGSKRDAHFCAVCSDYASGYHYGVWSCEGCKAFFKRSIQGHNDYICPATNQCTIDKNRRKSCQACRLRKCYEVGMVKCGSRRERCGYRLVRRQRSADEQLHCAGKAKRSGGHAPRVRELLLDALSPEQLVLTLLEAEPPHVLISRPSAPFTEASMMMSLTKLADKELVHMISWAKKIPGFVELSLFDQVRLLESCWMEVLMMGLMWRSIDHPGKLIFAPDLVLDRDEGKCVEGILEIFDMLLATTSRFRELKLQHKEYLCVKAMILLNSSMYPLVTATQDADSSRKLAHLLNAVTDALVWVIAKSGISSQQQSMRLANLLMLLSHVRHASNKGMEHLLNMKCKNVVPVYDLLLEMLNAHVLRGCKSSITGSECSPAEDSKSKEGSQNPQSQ
Sequence of Peroxisome proliferator-activated receptor gamma (Homo sapiens) (P37231 whole entry, looked up, the tested form may be a part): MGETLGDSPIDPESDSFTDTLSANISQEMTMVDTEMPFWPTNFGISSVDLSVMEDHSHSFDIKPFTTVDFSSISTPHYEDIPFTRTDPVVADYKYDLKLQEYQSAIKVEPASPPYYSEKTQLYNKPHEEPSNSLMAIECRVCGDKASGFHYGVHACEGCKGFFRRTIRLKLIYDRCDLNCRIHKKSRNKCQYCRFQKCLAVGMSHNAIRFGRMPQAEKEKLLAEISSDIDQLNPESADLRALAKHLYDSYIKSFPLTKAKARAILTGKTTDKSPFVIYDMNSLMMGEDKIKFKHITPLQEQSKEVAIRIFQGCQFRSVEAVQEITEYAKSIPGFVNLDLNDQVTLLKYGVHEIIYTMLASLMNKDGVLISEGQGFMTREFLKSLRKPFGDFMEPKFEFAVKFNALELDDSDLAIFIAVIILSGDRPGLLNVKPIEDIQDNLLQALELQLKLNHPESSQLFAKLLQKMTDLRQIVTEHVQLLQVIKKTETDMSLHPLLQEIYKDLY
Sequence of Estrogen-related receptor gamma (Homo sapiens) (P62508 whole entry, looked up, the tested form may be a part): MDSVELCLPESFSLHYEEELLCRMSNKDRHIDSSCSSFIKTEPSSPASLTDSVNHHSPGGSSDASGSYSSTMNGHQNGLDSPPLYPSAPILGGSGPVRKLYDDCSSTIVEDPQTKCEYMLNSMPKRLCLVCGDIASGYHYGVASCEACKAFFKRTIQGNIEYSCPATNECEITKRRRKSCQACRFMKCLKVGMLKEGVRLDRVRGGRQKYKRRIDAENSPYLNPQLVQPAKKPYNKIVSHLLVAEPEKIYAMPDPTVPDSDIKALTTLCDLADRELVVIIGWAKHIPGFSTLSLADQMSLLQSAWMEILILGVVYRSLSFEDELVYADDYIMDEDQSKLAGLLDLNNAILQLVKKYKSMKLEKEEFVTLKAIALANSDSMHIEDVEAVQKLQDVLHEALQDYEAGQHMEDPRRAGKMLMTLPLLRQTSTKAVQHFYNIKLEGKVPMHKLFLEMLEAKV
Sequence of Estrogen receptor (Homo sapiens) (P03372 whole entry, looked up, the tested form may be a part): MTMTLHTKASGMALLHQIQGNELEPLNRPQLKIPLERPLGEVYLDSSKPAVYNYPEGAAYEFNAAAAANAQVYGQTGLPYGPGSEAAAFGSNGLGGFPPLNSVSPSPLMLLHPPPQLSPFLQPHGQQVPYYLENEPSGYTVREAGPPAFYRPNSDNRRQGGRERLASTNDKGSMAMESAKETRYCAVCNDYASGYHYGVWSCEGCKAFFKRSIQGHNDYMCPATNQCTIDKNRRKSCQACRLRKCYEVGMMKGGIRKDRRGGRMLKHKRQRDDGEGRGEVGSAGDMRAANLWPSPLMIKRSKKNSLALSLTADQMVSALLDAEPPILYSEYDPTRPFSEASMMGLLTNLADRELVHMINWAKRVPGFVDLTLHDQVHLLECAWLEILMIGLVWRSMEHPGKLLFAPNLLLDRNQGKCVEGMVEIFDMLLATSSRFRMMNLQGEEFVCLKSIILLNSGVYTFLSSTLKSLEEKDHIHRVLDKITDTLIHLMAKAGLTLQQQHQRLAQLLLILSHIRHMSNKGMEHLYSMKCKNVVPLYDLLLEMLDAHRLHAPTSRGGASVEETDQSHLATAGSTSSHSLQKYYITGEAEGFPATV
Sequence of Steroid hormone receptor ERR1 (Homo sapiens) (P11474 whole entry, looked up, the tested form may be a part): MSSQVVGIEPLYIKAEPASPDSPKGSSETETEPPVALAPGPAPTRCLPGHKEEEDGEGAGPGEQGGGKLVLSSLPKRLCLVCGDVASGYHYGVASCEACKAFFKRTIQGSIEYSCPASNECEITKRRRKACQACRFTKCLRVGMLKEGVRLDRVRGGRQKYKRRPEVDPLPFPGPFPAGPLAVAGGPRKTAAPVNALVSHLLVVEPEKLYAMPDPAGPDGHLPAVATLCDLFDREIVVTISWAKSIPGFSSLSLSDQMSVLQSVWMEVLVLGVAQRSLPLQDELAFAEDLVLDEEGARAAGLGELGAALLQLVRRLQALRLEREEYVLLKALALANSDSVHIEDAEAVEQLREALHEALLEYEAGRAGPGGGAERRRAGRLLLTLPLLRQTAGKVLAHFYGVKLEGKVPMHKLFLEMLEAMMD
Sequence of human Thyroid Receptor alpha (THRa1), THRA (gene 7067) (P10827 whole entry, looked up, the tested form may be a part): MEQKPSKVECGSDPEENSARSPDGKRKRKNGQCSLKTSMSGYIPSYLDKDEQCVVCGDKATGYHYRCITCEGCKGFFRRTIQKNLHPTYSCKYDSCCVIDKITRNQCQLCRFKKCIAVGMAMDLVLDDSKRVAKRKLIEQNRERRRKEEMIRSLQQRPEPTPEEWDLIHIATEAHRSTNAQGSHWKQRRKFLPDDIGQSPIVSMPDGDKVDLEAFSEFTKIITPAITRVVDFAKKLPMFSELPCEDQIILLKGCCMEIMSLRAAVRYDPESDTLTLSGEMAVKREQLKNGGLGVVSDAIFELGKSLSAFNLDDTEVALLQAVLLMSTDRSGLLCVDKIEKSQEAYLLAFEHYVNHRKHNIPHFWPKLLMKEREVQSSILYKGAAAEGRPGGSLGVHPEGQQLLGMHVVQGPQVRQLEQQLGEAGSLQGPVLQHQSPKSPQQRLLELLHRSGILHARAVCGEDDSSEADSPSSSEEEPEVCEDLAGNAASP

As usually defined, the AC50 is the concentration at which the activity in the assay is half-maximal. Consider `C=CC(=O)OCC(CC)CCCC` (stereo not given), for which the result in [1], in test [2], in test [3], in test [4], in test [5] and in test [6] was inactive. Moreover, the outcome in [7], in test [8], in test [9], in test [10], in [11] and in [12] was inactive. Besides, the outcome in [14] and in test [15] was inactive. Moreover, in test [13], the AC50 is 4.45 µM (active).

Turning to `O=C(O)COc1ccccc1`, the result in test [16] and in test [17] was inactive.

Turning to `O=P(O)(Oc1ccccc1)Oc1ccccc1`, the compound was classed as inactive in [16], in test [17], in [18], in test [8], in test [9] and in test [11]. In addition, the outcome in test [12] was inactive.

As for `c1ccc(P(c2ccccc2)c2ccccc2)cc1`, the figures for the AC50 in test [16], in test [17] and in [8] were 23.5 µM (active), 15.2 µM (active) and 25.4 µM (active), respectively. The call in test [9], in test [10], in [11], in [12] and in [14] was inactive.

As to `CC(C)CCCCCCCOC(=O)c1ccccc1C(=O)OCCCCCCCC(C)C`, the result in test [2], in test [18], in test [3], in [4], in test [5] and in test [6] was inactive. The result in test [7], in test [19] and in test [15] was inactive.

Turning to `CCCC=NO`, the AC50 in [16] is 43.5 µM (active). Further, the compound was classed as inactive in test [17], in [18], in test [8], in test [9], in test [10] and in test [11]. The compound was called inactive in test [12], in test [13] and in [14].

Regarding `C[C@]12CCC(=O)C(O)=C1CC[C@@H]1[C@@H]2CC[C@]2(C)C(=O)CC[C@@H]12`, the AC50 in test [16] is 16.8 µM (active); in [17] it was 9.42 µM (active). Also, the outcome in [19] and in test [15] was inactive.

`CCc1cccc(C)c1N(C(=O)CCl)[C@@H](C)COC`: the call in test [8], in [9], in test [10], in [12], in test [13] and in [14] was inactive. The result in test [19] and in [15] was inactive.

Take `O=C(NCNC(=O)NC1C(=O)NC(=O)N1CO)NC1C(=O)NC(=O)N1CO` (stereo not given): the result in test [2], in test [20], in test [9], in test [10], in test [12] and in [13] was inactive. For the same compound, the result in [14] was inactive. In addition, in test [11], the concentration at half-maximal activity (AC50) is 78 µM (active).

For the compound `CC(C)(O)C#N`, the compound was classed as inactive in test [8], in test [9], in [10], in [11], in test [12] and in test [13]. Also, the call in test [14], in test [19] and in test [15] was inactive.
